Screens deposited in PubChem BioAssay by several laboratories.
PGE2 EP2 inh: blocks the human prostaglandin E2 receptor EP2; P43116; C6 glioma cells expressing human EP2, cAMP TR-FRET; cells stimulated with saturating PGE2; AID 1422; 260,000 tested, 0.52% active; inhibition, % at 25 µM;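 active = percent inhibition above 40 after rounding to a whole number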;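 note: rat C6 glioma host cells with rolipram phosphodiesterase inhibitor present; the protocol text gives 20 µM as final concentration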
Target sequence (P43116 whole entry, looked up): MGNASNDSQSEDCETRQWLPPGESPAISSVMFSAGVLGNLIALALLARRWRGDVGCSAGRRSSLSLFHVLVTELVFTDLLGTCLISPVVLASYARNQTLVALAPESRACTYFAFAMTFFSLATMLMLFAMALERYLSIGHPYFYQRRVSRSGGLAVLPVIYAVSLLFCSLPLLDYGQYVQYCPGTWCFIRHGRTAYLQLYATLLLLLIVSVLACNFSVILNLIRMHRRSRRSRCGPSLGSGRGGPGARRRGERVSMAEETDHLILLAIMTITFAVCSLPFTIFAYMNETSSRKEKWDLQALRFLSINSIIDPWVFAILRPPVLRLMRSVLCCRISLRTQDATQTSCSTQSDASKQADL
KCC2 mod: modulates chloride dependent transport by human KCC2; Q9H2X9; KCC2 cells, thallium flux FluoZin-2 fluorescence; B-score of Tl+ flux slope (higher = more flux/activation; lower = inhibition) at 10 µM; 190,000 tested, 2.2% active; AID 1456;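 active = thallium flux slope and its plate-corrected score both differing from the plate sample mean at a set confidence after two filtering rounds, in either direction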;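 note: slope of fluorescence scaled to starting intensity during 10 to 20 s after thallium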
S1P3 antagonist: blocks the human S1P3 receptor; 170,000 tested, 0.27% active; inhibition, % at 4.98 µM; Q99500; CHO S1P3 NFAT-BLA reporter, FRET fluorescence, antagonist mode;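 active = inhibition above the plate cutoff, the mean inhibition of test wells on that plate plus 3 SD, cut at about 28% in these data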;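 note: cells challenged with S1P at its EC80 of 0.8 µM; blue over green emission ratio from cleaved BLA substrate after 4 h stimulation; 0% = S1P-stimulated wells and 100% = unstimulated DMSO-only wells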
Target sequence (Q99500 whole entry, looked up): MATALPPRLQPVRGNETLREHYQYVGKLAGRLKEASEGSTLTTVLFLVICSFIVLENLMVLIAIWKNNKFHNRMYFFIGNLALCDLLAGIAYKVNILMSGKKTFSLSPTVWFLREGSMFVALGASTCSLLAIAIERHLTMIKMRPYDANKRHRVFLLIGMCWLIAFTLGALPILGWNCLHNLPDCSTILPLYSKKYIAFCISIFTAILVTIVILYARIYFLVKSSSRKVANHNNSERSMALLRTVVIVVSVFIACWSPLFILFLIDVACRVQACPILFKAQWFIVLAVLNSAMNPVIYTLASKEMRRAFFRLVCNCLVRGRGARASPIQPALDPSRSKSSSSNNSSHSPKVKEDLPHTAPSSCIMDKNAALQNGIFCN
EP2 mod: EP2 receptor (human) modulation; induction, % at 25 µM; EP2-expressing cells, cAMP HTRF FRET, PGE2 co-stimulation; 260,000 tested, 0.83% active;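 active = compounds whose cAMP rise, as percent of the full-agonist control response, exceeds 60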;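 note: rat C6 glioma line stably carrying human EP2 under a CMV promoter; the protocol text gives 20 µM as final concentration; 100% = response of wells given 1 µM PGE2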
KCC2 secondary: confirmation of human KCC2 transport modulators; shares compounds with KCC2 mod; HEK293-KCC2, thallium flux, FluoZin2 fluorescence; stronger effect = higher value; normalised thallium flux (F/F0 slope) at 10 µM; 3,700 tested, 15% active;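 active = thallium flux slope above the same plate's solvent-only control mean plus 3 SD; inconclusive = the two replicate wells disagree; inactive = no significant difference from solvent-only control wells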
KCC2 bumet counter: thallium flux persisting under bumetanide in KCC2 cells, counter-screen secondary assay; shares compounds with KCC2 mod; HEK293-KCC2 + bumetanide/ouabain, thallium flux FluoZin2; stronger effect = higher value; normalized thallium flux at 10 µM; 3,700 tested, 49% active; AID 1714;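 active = thallium entry rate above the same plate's blocked-transporter control wells by more than 3 SD; inconclusive = the two repeat wells disagree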;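 note: raw slope of fluorescence over initial fluorescence between 10 and 20 s after thallium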
KCC2 secondary2: KCC2 (human) modulation, second secondary assay; 3,700 tested, 23% active; normalized thallium flux at 10 µM; HEK293-KCC2, thallium flux FluoZin2 fluorescence; actives lie on both sides; F/F0 rise rate, 10–20 s post-thallium; AID 1715; shares compounds with KCC2 mod;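 active = thallium flux slope more than 3 SD above or below the plate's solvent-only control mean, mostly below; inconclusive = the two repeat wells disagreed; inactive = no significant shift from solvent-only controls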;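 note: raw slope with 0.1% DMSO as baseline and bumetanide as block control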
HEK counter1: acts in parental HEK cells, KCC2 counter-screen; shares compounds with KCC2 mod; HEK293 parental cells, thallium flux FluoZin2, ouabain; baseline-ratio fluorescence slope, 10–20 s after thallium; thallium flux rate (normalised fluorescence) at 10 µM; 3,700 tested, 46% active;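 active = thallium flux rate significantly above the same plate's solvent-only control wells, beyond their mean plus 3 SD; inconclusive = the two replicate wells gave conflicting results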
KCC2 ouabain: modulates human KCC2 on retest with ouabain | shares compounds with KCC2 mod | HEK293-KCC2, thallium flux FluoZin2 fluorescence; bidirectional: low = inhibitor, high = activator | raw Tl+ flux slope (below DMSO = inhibition, above = activation) at 10 µM | 3,700 tested, 48% active | AID 1717;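 active = thallium flux slope beyond 3 SD from same-plate DMSO control mean in most replicates, usually higher, sometimes lower; inconclusive = repeat tests gave conflicting results; inactive = no significant difference from controls in most replicates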;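 note: slope of initial-normalized fluorescence between seconds 10 and 20 after thallium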
HEK counter2: parental HEK flux effect, counter-screen 2. shares compounds with KCC2 mod. HEK293 parental, thallium flux FluoZin-2 fluorescence slope. thallium flux slope at 10 µM. 3,700 tested, 33% active. AID 1718;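 active = thallium flux slope above the same plate's solvent-control mean plus 3 SD in both duplicate wells; inconclusive = duplicate wells that disagreed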;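 note: run without ouabain in cells lacking the KCC2 cotransporter; slope of fluorescence scaled to its starting value between 10 and 20 s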
* hit, by the source's call; ? = inconclusive; . = no result given. Most compounds without a hit are left out; they make up all but 3.1% or so of the library.

SMILES	PGE2 EP2 inh	KCC2 mod	S1P3 antagonist	EP2 mod	KCC2 secondary	KCC2 bumet counter	KCC2 secondary2	HEK counter1	KCC2 ouabain	HEK counter2
COc1ccccc1NC(=O)CSc1nnc(-c2ccccn2)n1-c1ccccc1OC	17.6	.	.	-14.6	.	.	.	.	.	.
O=C1N/C(=C/c2ccco2)C(=O)N1Cc1ccccc1F	8.0	0.00367	5.7	-54.8	.	.	.	.	.	.
Cc1ccc(S(=O)(=O)NCc2csc(-c3cccs3)n2)cc1	15.6	-2.12*	3.5	13.0	0.0054	0.00354	0.0224*	0.0063	0.012*	?
S=C(N/N=C/c1ccc(Cl)c(Cl)c1)Nc1ccccc1Cl	3.8	3.93*	-18.1	20.9	0.0106	0.0302*	0.0348	0.0159*	0.032*	0.0124*
COc1ccccc1-c1nnc2sc(COc3ccc(F)cc3)nn12	.	-3.91*	25.5	-31.3	0.00662	0.00478	?	0.00588*	0.0146*	?
O=C(COc1ccccc1-c1ccccc1)NN=C1CCCC1	4.0	-3.44*	-7.9	7.4	0.00709	0.00392	0.0316	0.00505*	0.0178	0.0077*
Cc1nc2c(F)c(F)c(C(F)(F)F)c(F)c2[nH]1	16.3	-0.597	-0.2	-12.1	.	.	.	.	.	.
CC(C)(C)NC(=O)Cn1nc2c3ccccc3nc(C3CC3)n2c1=O	.	.	.	8.6	.	.	.	.	.	.
c1ccc(CSc2ncnc3c2cnn3Cc2ccccc2)cc1	3.7	-0.228	.	51.3	.	.	.	.	.	.
O=C(Cn1ncc2cccn2c1=O)Nc1ccccc1N1CCOCC1	3.1	.	.	-9.1	.	.	.	.	.	.
Cc1ncoc1C(=O)Nc1ccc(Oc2ccccc2)cc1	8.4	.	-29.5	-1.3	.	.	.	.	.	.
O=C(Nc1ccccc1N1CCCCC1)c1ncoc1-c1cccc(F)c1	3.9	0.868	-15.7	42.7	.	.	.	.	.	.
COC(=O)c1ccc(NC(=O)CSC2=NC(=O)C(c3ccccc3)C(=O)N2)cc1 (configuration not stated)	10.5	9.24*	-0.4	7.5	0.00951	?	0.0314	0.00737	0.0186	?
CCc1ccc(Nc2nnc(SCC(=O)NC(=O)c3cccn3C)s2)cc1	8.4	-4.87*	4.2	16.6	0.00502	0.00468	0.025*	?	0.0124*	0.01
Cc1ccc2c(c1)cc(C)c1nn(CC(=O)N3CCCCC3)c(=O)n12	5.1	.	.	-23.4	.	.	.	.	.	.
COc1nc(C)nc(NC(=O)COc2ccc(Cl)cc2C)n1	2.9	.	.	-0.4	.	.	.	.	.	.
Cc1ccc(SCCNC(=S)Nc2cc(C)ccc2C)cc1	12.1	.	.	-47.4	0.00692	0.00497	0.0291	?	?	0.00898
C/C(=N\NC(=O)c1cc(-c2cccs2)nc2ccccc12)c1ccccn1	11.1	16.8*	19.5	-7.0	0.0149*	0.0436*	0.036	0.0604*	0.0446*	?
CCN(CCCNC(=O)COc1cc(=O)n(CC)c2ccccc12)c1ccccc1	.	4.56*	-7.9	5.5	0.00584	0.00425	?	0.0063*	0.0167	0.01
CCc1ccc2nc3sc(C(=O)N(CC)CC)c(N)c3cc2c1	10.5	.	.	-102.5	.	.	.	.	.	.
CCOc1ccc(N2C(=O)CS/C2=N/NC(=O)COc2ccc3ccccc3c2)cc1	.	-5.01*	.	-28.8	0.00873	0.00597	0.0295*	0.00451	0.0157*	0.0109
CC(C)N1C(=O)C2C(C(=O)NCc3ccccc3)C3(C)C=CC2(O3)C1C(=O)NC(C)(C)C (configuration not stated)	4.9	.	.	-30.9	.	.	.	.	.	.
COc1cccc(C(=O)N2CCN(Cc3cccc(F)c3)CC2)c1OC	13.9	.	.	-6.8	.	.	.	.	.	.
Cc1cccc(-n2c(O)c(C=Nc3ccc(S(=O)(=O)N4CCCCC4)cc3)c(=O)[nH]c2=O)c1	4.0	.	.	1.2	.	.	.	.	.	.
COc1ccc2nc(N/C(N)=N/C(=S)Nc3cccc(C)c3)nc(C)c2c1	3.0	-0.21	.	-26.2	.	.	.	.	.	.
SMILES	PGE2 EP2 inh	KCC2 mod	S1P3 antagonist	EP2 mod	KCC2 secondary	KCC2 bumet counter	KCC2 secondary2	HEK counter1	KCC2 ouabain	HEK counter2
S=c1[nH]nc(-c2ccc(Br)cc2)n1Cc1ccccc1	5.7	23.7*	-5.0	18.7	0.0109	0.0267*	0.0349	0.0255*	0.0289*	?
CC(=O)NC(C)C(=O)OCC(=O)c1ccc(-c2ccccc2)cc1 (configuration not stated)	4.7	-4.1*	-8.3	-40.7	0.00724	0.00512	?	0.00788	0.0175	0.0119
CC1=C(C(=O)Nc2ccc(C)cc2C)C(c2cccs2)NC(=O)N1 (configuration not stated)	21.4	.	.	-20.8	.	.	.	.	.	.
CCOc1cc(CN2CCN(Cc3ccc(OC)c(OCC)c3)CC2)ccc1OC	6.3	.	.	0.2	.	.	.	.	.	.
COc1ccc(C(=O)NNC(=S)NC(=O)C(C)(C)C)cc1	10.9	24*	-0.3	-44.0	0.0235*	0.0355*	?	0.0426*	0.0418*	0.0143*
CN(/N=C/c1cccnc1)C1=NS(=O)(=O)c2ccccc21	4.7	-0.102	3.3	-0.3	.	.	.	.	.	.
CC[C@H](Cn1ncc2ccccc2c1=O)NC(=O)c1cnc(C)cn1	.	.	.	-18.9	.	.	.	.	.	.
Cc1n[nH]c(=S)n1/N=C/c1cccc(OCc2ccccc2)c1	11.5	16.2*	-8.7	42.4	0.0174	0.0268*	0.0335	0.014*	0.0225*	0.0163*
COc1ccc(C2CC(c3ccccc3)n3nc(NC(=O)c4cccs4)nc3N2)cc1 (configuration not stated)	.	-3.28*	-36.1	-9.7	0.00734	0.00668	0.0316	0.00784	0.0183	0.0109
CCc1ccccc1NC(=O)c1cccc(N2C(=O)C3C4CCC(C4)C3C2=O)c1 (configuration not stated)	11.9	0.83	.	2.9	.	.	.	.	.	.
COCC(=O)Nc1cc([N+](=O)[O-])ccc1OC	11.8	-0.26	0.0	40.0	.	.	.	.	.	.
Cc1ccsc1CN(CCCO)Cc1cc(F)ccc1F	13.4	.	.	48.9	.	.	.	.	.	.
CC(C)(C)N(Cc1ccccc1)C(=O)CSc1nnc(CNc2ccc(F)cc2)o1	9.5	-5.32*	.	23.4	0.00616	0.00603	0.0295	0.00716	0.0129*	0.0118
COc1ccc(Nc2nc(-c3ccc(OC)cc3)c(CCC(=O)O)s2)cc1	10.1	-2.91	1.2	6.8	.	.	.	.	.	.
CCOc1ccc(NC(=O)C(=O)N/N=C/c2cccnc2)cc1	8.3	-1.51	1.2	5.5	.	.	.	.	.	.
